Rows were chosen to be rich in hits. Some 2.2% of all compounds tested hit in one or more screens of this group.
TDP-43 yeast inh: inhibitors of TDP-43 toxicity in yeast | TDP-43 expressing yeast growth rescue, BacTiter-Glo, 24 h | Potency, µM (titrated, usually from 46.1 µM), for inactives: at the top dose growth rescue (activation), actives largely listed as activators | hit rate 1.8% among 410,000; also: % of control where 0% means no effect; nearly all actives have a fitted effect of over 50% in size
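Growth rescue of TDP-43-toxic yeast measured as ATP luminescence (BacTiter-Glo). Cells grown to mid-log in raffinose, induced in galactose at OD600=0.02, exposed to compound 24 hr at 30 deg C.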
Mito fusion yeast: blocks mitochondrial division or promotes mitochondrial fusion | S. cerevisiae fusion-defective mutant growth rescue, CellTiterGlo 48 h | Potency, µM (doses to about 46.1 µM), inactives show at the top dose growth rescue (activation), hits mostly activators | hit rate 0.23% among 320,000; also: % of control where 0% means no effect; nearly all actives have a fitted effect of over 45% in size
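S. cerevisiae fusion-defective temperature-sensitive mutants (e.g. fzo1-1, mgm1-5) grown 48 h at 37C in YPEG (ethanol/glycerol non-fermentable) medium with 23 nl compound per well; growth rescue read as CellTiterGlo luminescence.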
Abeta rescue: compounds reversing amyloid beta toxicity in yeast | hit rate 0.063% among 410,000 | AID 1347071 | Potency, µM (series often up to 46.1 µM), actives largely listed as activators | yeast expressing A-beta42, growth rescue, OD600, 48 h; response scale: 0% DMSO, 100% iron-clioquinol control; also: nearly all actives have a fitted effect of over 55% in size
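Yeast A-beta toxicity model in growth medium with pinned compounds, 48 h at 30 C; growth read as absorbance at 600 nm. Normalized to FeCl3/clioquinol equimolar mix (positive) and DMSO (negative).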
FUS suppressor: rescues growth of FUS-expressing yeast; S. cerevisiae FUS-expressing, growth rescue, OD600, 24 h; Potency, µM (highest dose often 76.6 µM), most hits filed as activators; hit rate 0.24% among 390,000; AID 1347120;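 also: plate controls were DMSO vehicle for no effect and reference control for full effect; nearly all actives have a fitted effect of over 55% in size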
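Toxicity suppression screen in FUS-yeast. Cells induced with 2% galactose, starting OD 0.005, treated 24hr at 30C with compounds at multiple final concentrations; growth by OD600.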
aSyn yeast inh: inhibitors of alpha-synuclein toxicity in yeast | Yeast expressing alpha-synuclein, growth rescue, BacTiter-Glo, 24 h | Potency, µM (top dose mostly 46.1 µM), for inactives: at the highest dose growth rescue (activation), hits mostly activators | hit rate 0.14% among 370,000; also: % of control where 0% means no effect; nearly all actives have a fitted effect of over 65% in size
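Screening used galactose-induced yeast with toxic alpha-synuclein levels, exposed to compound for 24 hr at 30 deg C. Cell growth, read with BacTiter-Glo luminescence, gave the measured signal.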
The depositor's hits bear a star; i = inactive; ? = inconclusive; / = not tested or not shown; [ ] = remark or other dose. Calls follow the shape of the dose curve; as a rule, active = well fitted curve in the direction sought with a large enough effect; inconclusive = small, poorly fitted or top-dose-only effect, or another doubt; inactive = no such curve, though single readings can be large; an effect the other way counts as inactive or inconclusive. Potency is read from the fitted curve at half-maximal effect.

SMILES	TDP-43 yeast inh	Mito fusion yeast	Abeta rescue	FUS suppressor	aSyn yeast inh
COc1ccc(Br)cc1C=NNC(=O)c1ccncc1	/	/	/	i	/
N#Cc1cccc(-c2nnc(SCc3ccccc3C#N)o2)c1	17.8µM*	5.4%	i	i	13.1%
O=C(c1ccc(CS(=O)Cc2ccccc2Cl)o1)N1CCN(c2cccc(Cl)c2)CC1 (stereo not given)	15.3%	35.5µM*	i	?	?
COc1ccc(NC(=O)c2cccc3c(-c4cccnc4)coc23)cc1	10µM*	/	i	i	11.5%
CN(Cc1cccs1)c1ncnc2sccc12	12.6µM*	-9.7%	i	i	10.8%
Cc1c(C)c2cc(Cl)c(OCC(=O)N3CCN(c4ccc(F)cc4)CC3)cc2oc1=O	7.0%	-1.0%	i	i	1.8%
Fc1ccc(-c2cc(-c3nnc4sc(-c5cccs5)nn34)[nH]n2)cc1	/	/	/	i	/
COc1ccc(C2(C(=O)NCCc3ccccc3)CCCC2)cc1	20.1%	?	?	i	9.2%
O=C(/C=C/c1cccc(Cl)c1)NCc1cccs1	17.8µM*	-3.2%	i	i	0.5%
O=C(c1ccc(F)cc1)c1ccc(CN2C(=O)c3ccccc3C2=O)o1	12.6µM*	5.9%	i	i	2.0%
CC(C)Cn1nc(C(=O)NCc2ccccc2CN2CCCC2)c2ccccc2c1=O	0.0%	0.0%	i	/	-1.0%
COc1ccc(-c2cn3c(C)c(C(=O)N4CCCc5ccccc54)sc3n2)cc1	25.1µM*	/	i	?	20µM*
Cc1ccc(Cl)cc1N1CCN(C(=O)Cn2cnc3sc(C)c(S(=O)(=O)N4CCC(C)CC4)c3c2=O)CC1	3.4%	/	i	i	/
CCCS(=O)(=O)c1ncc(Cl)c(C(=O)N2CCN(c3ccc(OC)cc3)CC2)n1	14.1µM*	/	i	i	/
CNc1nc(C)c([N+](=O)[O-])c(Nc2ccc(OC)cc2)n1	12.6µM*	-0.7%	i	i	10.6%
CC(=O)N(Cc1ccco1)Cc1cc2cccc(C)c2n2nnnc12	/	0.5%	/	/	/
CCCCN1C(=O)C(O)(CC(=O)c2ccc(CC)cc2)c2cc(Br)ccc21 (stereo not given)	17.8µM*	/	i	i	/
O=S(=O)(c1cc2ccccc2s1)n1c(CN2CCOCC2)nc2ccccc21	/	/	/	i	/
CCOC(=O)CCCc1ccc(/C(C)=N/NC(=S)NC)cc1	26.6%	0.2%	?	i	6.1%
CC(C)C(=O)N1CCC(Oc2cccnc2)CC1	/	/	/	i	/
COc1ccccc1-c1cc(C(F)(F)F)nc(S(C)(=O)=O)n1	35.5µM*	13.1%	i	i	-22.0%
COc1ccc(Cl)cc1NC(=O)CN(C)CC(=O)Nc1ccc(C)cc1Br	17.8µM*	-5.6%	i	i	2.9%
Cc1nc([N+](=O)[O-])c(Br)n1CC(=O)c1ccc(Cl)cc1	12.6µM*	-9.5%	i	i	0.5%
COc1cc(O)c2c(c1)OC(c1ccc(O)cc1)CC2=O (stereo not given)	12.6µM*	-17.4%	i	i	8.5%
Fc1ccc(CC2CCN(c3ncnc4sccc34)CC2)cc1	/	/	/	i	/
SMILES	TDP-43 yeast inh	Mito fusion yeast	Abeta rescue	FUS suppressor	aSyn yeast inh
O=C(Nc1ccc2nc(SCC(=O)N3CCCC3)sc2c1)c1ccccc1	7.0%	/	i	i	/
CC1CCN(C2=C(NS(=O)(=O)c3ccc(Cl)cc3)C(=O)c3ccccc3C2=O)CC1	-6.6%[0.397 µM]	15.8µM*	?	i	-8.0%
Cc1oc(-c2ccc(C(=O)N(C)Cc3ccccc3)cc2)nc1CN1CCc2ccccc21	26.0%	/	i	20µM*	-0.8%
COCCNc1nc2cc(-c3ccccc3)sc2c(=O)n1C	20µM*	/	i	i	11.4%
Cc1cccc(NC(=O)Nc2c(-c3ccc(C(F)(F)F)cc3)nc3ncccn23)c1	/	/	/	i	/
COc1ccc(-c2ccc(C(=O)NCc3ccc(N(C)C)cc3)c3occc23)c(C)c1	17.8µM*	/	i	i	-1.3%
Cc1cccc(-c2nnc(SCc3ccccc3)o2)c1	11.2µM*	6.0%	i	i	0.2%
O=C(OCCN1CCN(C2CN(Cc3cn(Cc4ccc([N+](=O)[O-])cc4)nn3)S(=O)(=O)C2)CC1)c1cc2ccccc2o1 (stereo not given)	/	/	/	i	/
CCN1CCN(c2oc(/C=C/c3ccc(OC)c(OC)c3)nc2C#N)CC1	5.3%	/	i	i	/
O=C(NC(=S)NCc1ccccc1)c1ccccc1	-19.2%[0.397 µM]	1.2%	11.2µM*	i	-1.3%
FC(F)(F)c1ccnc(Sc2n[nH]c(C(F)(F)F)n2)c1	-82.7%	2.7%	i	i	-15.4%
CCCCOc1ccc(C(=O)NCCc2ccccc2)cc1	15.4%	1.7%	i	i	-1.4%
COc1ccc(C(=O)OCC(=O)NC(=O)NC2CCCC2)c(O)c1	7.1%	-1.1%	i	i	-0.4%
FC(F)(F)c1nc(=S)c2ccccc2[nH]1	10µM*	-0.4%	i	i	-3.8%
O=C(Nc1nc2ncccn2c1-c1ccc(F)c(F)c1)C1CC1	/	/	/	i	/
O=C(NCC1CCCO1)c1ccc(CNS(=O)(=O)c2ccc(F)c(Cl)c2)cc1 (stereo not given)	-5.3%	3.9%	i	i	1.8%
O=C(c1cc2ccccc2[nH]1)c1cc2cc(O)ccc2[nH]1	/	/	/	/	-3.4%
CC(C)Oc1ccc(C(=O)N(Cc2ccc(N(C)C)cc2)C2CCS(=O)(=O)C2)cc1 (stereo not given)	12.7%	/	i	i	/
Cc1ccc2c(C)c(C(=O)N3CCN(c4cnccn4)CC3)oc2c1C	12.6µM*	10.5%	i	/	26.9%
COC(=O)C1=C(C)N(c2ccc(S(N)(=O)=O)cc2)C(=O)C1	2.2%	1.4%	i	i	-1.8%
O=c1cnn([C@@H]2O[C@H](CO)[C@@H](O)[C@H]2O)c(=O)[nH]1	12.9%	-2.1%	?	i	5.62µM*
COc1cccc2cc(C(=O)Nc3cc(Cl)ccc3N3CCOCC3)c(=O)oc12	-5.0%	6.9%	i	i	-7.3%
COc1cccc(N=C(N)N=C(N)N)c1	10.8%	4.4%	i	i	-2.1%
Cc1cc(Br)ccc1NC(=S)NCCc1ccccc1	?	-1.8%	11.2µM*	i	8.3%
Cn1c(N)c(C(C[N+](=O)[O-])c2c(F)cccc2Cl)c(=O)n(C)c1=O (stereo not given)	11.2µM*	-11.8%	i	i	9.9%
Cc1ccc(NC(=O)CSc2nnc(-c3cc(-c4ccc(Cl)cc4)n[nH]3)n2N)cc1	/	/	/	i	/
O=C(O)c1ccc2c(ccc3nn(-c4ccc(/C=C/c5ccc(-n6nc7ccc8cc(C(=O)O)ccc8c7n6)cc5[S+](=O)([O-])[O-])c([S+](=O)([O-])[O-])c4)nc32)c1	/	/	/	/	0.7%
FC(F)(F)c1cnc(Nc2ccc(N3CCOCC3)cc2)c(Cl)c1	12.6µM*	-32.2%	i	i	3.3%
